Assay outcomes deposited in PubChem BioAssay by National Center for Advancing Translational Sciences (NCATS).
TbPYK inhibitor: blocks Trypanosoma brucei pyruvate kinase; Q57TT1; TbPYK enzyme, Kinase-Glo Plus ATP luminescence, 45 min; Potency, µM (doses to about 76.8 µM), without a hit: at the highest dose activity, negative = inhibition, most hits filed as inhibitors; 410,000 tested, 0.12% active; AID 624173; also: potency is read from the fitted curve at half-maximal effect; % is scaled to controls: 0 for no effect and ±100 for the full control effect; nearly all actives have a fitted effect of over 50% in size
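T. brucei PYK with substrate was exposed to pin-transferred compounds across a concentration series, then started with 130 uM ADP (final). After 45 min at room temperature, Kinase-Glo Plus luminescence was read, normalized and curve-fitted.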
Cycloheximide cs: counter-screen hit for Shiga toxin inhibitors, cycloheximide; cell reporter, cycloheximide protein synthesis inhibition counterscreen; max response, %; 300,000 tested, 12% active; AID 2314; in the data active = max response mostly above about 13%, no sharp cut-off; inactive = mostly below about 14%; also: read at 38.3 µM for the half of the compounds with a filed dose; 0% is about no effect
LmPK inhibitor: LmPK (Leishmania mexicana) enzyme inhibition | AID 1721 | Potency, µM (doses to about 57.5 µM), for inactives: at the top dose activity change, negative = inhibition, most hits filed as inhibitors | Q27686 | 290,000 tested, 0.37% active | purified LmPK, Kinase-Glo ATP luminescence, 1 h; also: potency is read from the fitted curve at half-maximal effect; % is scaled to controls: 0 for no effect and ±100 for the full control effect
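Kinase-Glo luminescence read after 1 h RT reaction of 0.1 nM LmPK with 0.5 mM PEP and 0.1 mM ADP. Activity scaled between uninhibited and enzyme-free controls.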
Giardia FBPA inh: inhibitors of Giardia lamblia fructose-1,6-bisphosphate aldolase; 290,000 tested, 0.71% active; A8B2U2; purified Giardia FBPA; Potency, µM (series often up to 59.6 µM), for inactives: at the highest dose activity, negative = inhibition, most hits filed as inhibitors; also: potency is read from the fitted curve at half-maximal effect; % is scaled to controls: 0 for no effect and ±100 for the full control effect; nearly all actives have a fitted effect of over 55% in size
Target sequence (A8B2U2 whole entry, looked up): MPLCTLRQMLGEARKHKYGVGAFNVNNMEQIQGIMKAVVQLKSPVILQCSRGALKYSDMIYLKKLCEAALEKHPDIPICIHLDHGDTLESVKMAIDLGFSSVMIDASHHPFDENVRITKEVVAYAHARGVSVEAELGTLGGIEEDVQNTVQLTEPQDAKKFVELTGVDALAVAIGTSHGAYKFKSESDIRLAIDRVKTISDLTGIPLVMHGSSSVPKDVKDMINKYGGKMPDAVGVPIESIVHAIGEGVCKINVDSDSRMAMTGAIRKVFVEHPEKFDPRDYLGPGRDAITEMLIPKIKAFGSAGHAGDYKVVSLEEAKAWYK
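Giardia FBPA (40 nM reagent) was preincubated 10 min at RT with compound (up to 57.5 uM final), then substrate plus GAPDH/TPI/NAD/arsenate coupling system with diaphorase/resazurin was added; resorufin fluorescence (525/598 nm) was read after 20 min.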
Shiga toxin inh: blocks Shiga toxin action in Vero cells; inhibition, % at 38.7 µM; Vero cells, Shiga toxin protein synthesis inhibition reporter; 290,000 tested, 9.2% active; in the data active = inhibition mostly above about 28%, no sharp cut-off; inactive = mostly below about 43%; also: 0% is about no effect
RE007 growth inh: less growth of the S. pombe RE007 Vpr strain; AID 651644; 360,000 tested, 0.21% active; S. pombe RE007 Vpr strain, BacTiter-Glo ATP luminescence, 24 h; Potency, µM (series often up to 92.2 µM), inactives show at the top dose activity change, negative = less growth, hits mostly inhibitors; active = well fitted falling curve with a large enough effect; inconclusive = small, poorly fitted or top-dose-only effect; inactive = no such curve, though single readings can be large or run the other way; also: potency is read from the fitted curve at half-maximal effect; % is scaled to controls: 0 for no effect and ±100 for the full control effect; nearly all actives have a fitted effect of over 50% in size
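Fission yeast strain RE007, carrying one chromosomally integrated HIV-1 vpr copy, was seeded at OD 0.01 in PMG+AL medium with 23 nL pinned compound. After 24 h at 30 °C and 99% humidity, viability was read by BacTiter-Glo luminescence.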
Starred values were filed as active, the others as inactive; ? = inconclusive; · = no result given; [ ] = another dose, or the depositor's remark. Only a selection was taken, and hits are over-represented in it overall. Unless noted, calls follow the shape of the dose curve; as a rule, active = well fitted curve in the direction sought with a large enough effect; inconclusive = small, poorly fitted or top-dose-only effect, or another doubt; inactive = no such curve, though single readings can be large; an effect the other way counts as inactive or inconclusive.

SMILES	TbPYK inhibitor	Cycloheximide cs	LmPK inhibitor	Giardia FBPA inh	Shiga toxin inh	RE007 growth inh
COc1ccc(CCNC(=O)C/C(C)=N/NC(=O)c2ccc(N)cc2)cc1OC	-2%	12*	-1%	2%	27	-13%
O=C(Nc1cc(-c2ccccc2)[nH]n1)c1ccc(Cl)cc1	7%	51*	3%	-1%	88*	-15%
CCCc1ccc(OCC(=O)Nc2sc(C(=O)OCC)c(C)c2C(=O)OCC)cc1	1%	·	·	·	·	·
O=C(CSc1ncc2c(n1)-c1ccccc1N(Cc1ccc(Cl)cc1)S2(=O)=O)c1ccccc1	1%	·	·	·	·	·
O=C(c1cc(-c2ccc(Br)cc2)on1)N1CCc2ccccc2C1	3%	1	-1%	4%	0	27%
CC1CCN(S(=O)(=O)c2cccc(C(=O)NCc3ccco3)c2)CC1	-2%	-3	5%	-1%	-1	2%
O=C(N1CCN(Cc2ccc3c(c2)OCO3)CC1)C(Cl)(Cl)Cl	-2%	17*	-1%	-9%	67*	9%
Clc1nnc2c3ccccc3ccn12	-7%	·	·	·	·	11%
COCCOC1CCN(C(=O)c2cc(COc3ccc(F)cc3F)on2)CC1	7%	23*	4%	-5%	75	7%
CCNc1nc(-c2ccc(OC(F)F)cc2)c(C)s1	-11%	41*	8%	-7%	124*	-2%
O=c1c2ccccc2nc(-c2ccc(Br)cc2)n1Cc1ccccc1	-1%	0	6%	12%	8	5%
Cc1ccccc1OC(=O)CSc1nnc(-c2ccc(F)cc2)o1	4%	·	·	·	·	·
CC(C(=O)Nc1ccc2c(c1)OCCO2)N1CCN(C(=O)c2ccco2)CC1 (configuration not stated)	8%	-2	0%	2%	3	21%
COc1cc(/C=N/NC(=O)c2cccs2)ccc1O	10%	52*	-3%	-1%	97*	0%
COC(=O)N1CCC2(CCN(C(=O)NC(C)C)CC2)CC1	2%	·	·	3%	·	·
COc1ccccc1N=Cc1c(C)c(C#N)c2[nH]c3ccccc3n2c1=O	2%	18*	2%	?	36	-8%
Cc1cccc(-c2n[nH]c(=S)n2-c2ccccc2)c1[N+](=O)[O-]	7.1µM*	17	?	2%	-4	-11%
Cn1nccc1C(=O)NC1CCCc2c1cnn2-c1cc(F)cc(F)c1 (configuration not stated)	-6%	32*	-1%	·	54*	12%
COc1ccccc1NC(=O)O/N=C(\N)c1ccccc1	-22%	10	4%	-1%	24	6%
Clc1ccc(-n2nnc(-c3ncc[nH]3)n2)cc1Cl	-1%	·	·	·	·	11%
CCS(=O)(=O)c1ncc(Cl)c(C(=O)NCc2ccccc2)n1	2%	·	·	·	·	·
O=C1COc2cc(S(=O)(=O)CCC(=O)N3CCN(c4ccccc4)CC3)c(Cl)cc2N1	5%	·	·	·	·	·
CCCC(=O)Nc1ccc2c(c1)nc1n2CCN(C2CCCCC2)C1	-6%	2	-1%	-25%	4	16%
O=C(NC1CCCCC1)C(c1cccs1)N(C(=O)c1ccco1)c1ccc2c(c1)OCCO2 (configuration not stated)	-6%	24*	-10%	-29%	10*	-9%
COc1ccc(CNc2ccc3c(c2)CCC3)cc1Br	2%	41*	3%	?	70*	-10%
SMILES	TbPYK inhibitor	Cycloheximide cs	LmPK inhibitor	Giardia FBPA inh	Shiga toxin inh	RE007 growth inh
CCOC(=O)N1CCC(NC(=O)c2oc3c(F)cccc3c2C)CC1	-5%	65*	7%	13%	62*	-8%
Cc1ccccc1Cn1c2ccccc2c2cnn(CC(=O)NC(C)CCc3ccccc3)c(=O)c21 (configuration not stated)	-2%	·	·	·	·	·
CCOC(=O)c1cccc(NC(=O)/C=C/c2ccc3c(c2)OCO3)c1	-3%	31*	-4%	-5%	45*	-4%
Cc1ccc(-c2nnc(NC3CCCC3)s2)cc1	-5%	54*	-3%	-9%	53*	-21%
COc1ccc2c(CN3CC=C(c4ccccc4)CC3)cc(=O)oc2c1	?	29*	-1%	0%	22	-11%
CC(=O)Nc1cccc(C(=O)/C=C/c2cccs2)c1	14%	54*	-8%	-3%	82*	-7%
OCC1=C[C@@H](O)[C@@H]2C=CO[C@@H](OC3O[C@H](CO)[C@@H](O)[C@H](O)[C@H]3O)[C@H]12 (some centres not stated)	·	-4	·	1%	-6	·
Cc1ccc(C)c(NC(=S)NNC(=O)c2ccco2)c1	-11%	18	-1%	-19%	16	0%
O=C(Nc1ccc2c(c1)OCO2)c1ccc2c(c1)OCO2	-3%	40*	?	-1%	67*	-18%
CCOc1cc(/C=C(/C#N)c2nc3ccccc3[nH]2)ccc1Oc1ccc([N+](=O)[O-])cn1	-4%	11*	-1%	-15%	17	-8%
COc1ccc(-c2cc3c(=O)n(CC(=O)NCc4cccnc4)ncn3n2)cc1	2%	28*	-5%	-5%	37*	9%
CCCCOc1ccccc1Cn1c(=O)sc2ccccc21	7%	·	·	·	·	·
CC1(c2ccccn2)Nc2ccccc2-c2nc3ccccc3n21 (configuration not stated)	-2%	15	-3%	-1%	27	-8%
O=C(c1ccc(Br)o1)N1CCc2ccccc21	·	44*	14µM*	1%	87*	·
O=C(Nc1cccc(Cl)c1)c1cc(-c2ccccc2)on1	-11%	·	·	·	·	·
CN(C)C(=O)c1ccc(-c2nc(NCc3cccnc3)c3ccccc3n2)cc1	·	·	·	-1%	·	·
O=C1/C(=C\c2ccc(-c3ccccc3Cl)o2)SC(=S)N1CC1CCCO1 (configuration not stated)	-2%	-2	4%	0%	-16	-4%
c1ccc2oc(NC3=NCN(C4CCCCC4)CN3)nc2c1	1%	20*	-2%	0%	18	7%
COc1cc(/C=N/Nc2ccc3ccccc3c2)ccc1OC(=O)c1ccco1	3%	29*	1%	-17%	41*	-9%
Cc1c(C(=O)Nc2c(F)cccc2F)sc2ncn(Cc3ccccc3F)c(=O)c12	0%	·	·	·	·	·
Fc1ccc(-n2[nH]nnc2=S)cc1N1CCCC1	?	12	3%	14%	13	11%
Cc1cc(=O)oc(C)c1C(=O)OCC(=O)c1ccc(Br)cc1	2%	24*	1%	2%	70*	40%
O=S1(=O)N=C(N2CCOCC2)c2ccccc21	-4%	2	-2%	1%	29	10%
COc1ccc2cc(C(=O)C3CCCN(C(=O)c4cccnc4)C3)ccc2c1 (configuration not stated)	0%	-1	-1%	-2%	32	-1%
Cc1ccc(SCc2cc(=O)n3ccsc3n2)c(C)c1	·	21*	-10%	-7%	47	·
COc1cc(/C=N/NC(=O)c2ccc(F)cc2)ccc1OC(=O)c1ccco1	-1%	21*	3%	-1%	52	-8%
O=C(/C=C/c1ccco1)Nc1sc2c(c1C(=O)O)CCC2	-8%	43*	-10%	-5%[12.9 µM]	52*	-26%
Clc1ccc(-n2cc(COCc3ccccc3)nn2)cc1	-3%	24	0%	1%	57*	-1%
